# Measured values published in PubChem BioAssay (EPA / NIEHS).
# “And” between values parts separate entries of the source, which are not always exact repeats. Equal entries are not always repeated. Records with an inconclusive call do not appear. The source made the active and inactive calls. How the source made its calls: active means hit-call score of the fitted dose curve at least 0.9, where 1 is the maximum; inconclusive means response in the unintended direction; inactive means score below 0.9.
# What was measured:
# [1] = ACEA_ER_AUC_viability: ACEA Biosciences xCELLigence Real-Time Cell Analysis on Estrogen Receptor Agonism for Viability (AID 2283782);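 further: continuous compound exposure with impedance area under curve over 80 h; hit means loss of impedance signal meaning reduced cell growth or viability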
# In short: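 T47D cells preconditioned in phenol red-free RPMI with charcoal-stripped FBS, then dosed with 8-point 1:4 series from 100 uM (up to 0.5% DMSO). Impedance monitored up to ~80 h; area-under-curve loss versus DMSO taken as viability.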
# [2] = test system: zebrafish Estrogen Receptor (ESR2A), gene 317734; assay: ATG_zfER2a_XSP1: Attagene TRANS-FACTORIAL Multi-Species (XSP1) HepG2 Assay for zebrafish Estrogen Receptor (ESR2A) (AID 2283778)
# In short: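 HepG2 cells transiently transfected with GAL4-UAS reporter units driven by a zebrafish ESR2A–Gal4 chimera; 24 h compound exposure with 3 nM 6-alpha-fluorotestosterone present. Reporter mRNA measured by RT-PCR with fluorescent capillary electrophoresis, fitted positive versus DMSO.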
# [3] = biological target: chicken Estrogen Receptor (ESR1), ESR1 (gene 396099) (UniProt P06212); assay: ATG_chERa_XSP1: Attagene TRANS-FACTORIAL Multi-Species (XSP1) HepG2 Assay for chicken Estrogen Receptor (ESR1) (AID 2283779)
# Sequence of chicken Estrogen Receptor (ESR1), ESR1 (gene 396099) (P06212 whole entry, looked up, the tested form may be a part): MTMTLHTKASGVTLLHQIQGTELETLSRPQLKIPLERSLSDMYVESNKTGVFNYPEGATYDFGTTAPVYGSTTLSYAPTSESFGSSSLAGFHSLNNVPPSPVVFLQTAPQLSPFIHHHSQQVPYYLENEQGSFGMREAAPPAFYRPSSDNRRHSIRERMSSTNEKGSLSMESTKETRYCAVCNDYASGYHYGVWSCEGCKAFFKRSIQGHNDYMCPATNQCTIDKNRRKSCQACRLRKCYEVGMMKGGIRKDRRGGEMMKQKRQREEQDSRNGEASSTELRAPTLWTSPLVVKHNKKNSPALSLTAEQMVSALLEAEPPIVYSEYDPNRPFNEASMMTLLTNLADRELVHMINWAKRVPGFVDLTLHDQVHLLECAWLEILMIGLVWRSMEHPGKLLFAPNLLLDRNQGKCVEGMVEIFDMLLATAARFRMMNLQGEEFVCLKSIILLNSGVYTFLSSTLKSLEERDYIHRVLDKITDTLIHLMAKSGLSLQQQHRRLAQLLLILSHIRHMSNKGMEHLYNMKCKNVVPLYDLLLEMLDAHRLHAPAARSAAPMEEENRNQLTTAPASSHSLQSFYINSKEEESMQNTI
# In short: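 HepG2 cells transiently transfected with GAL4-UAS reporter units for chimeric chicken ERα-Gal4, dosed 24 h with 3 nM 6-alpha-fluorotestosterone present. Reporter mRNA by RT-PCR and capillary electrophoresis; gain-of-signal fit versus DMSO.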
# [4] = biological target: Estrogen receptor (Homo sapiens) (UniProt P03372); assay: ATG_hERa_XSP1: Attagene TRANS-FACTORIAL Multi-Species (XSP1) HepG2 Assay for human Estrogen Receptor (ESR1) (AID 2283780)
# Sequence of Estrogen receptor (Homo sapiens) (P03372 whole entry, looked up, the tested form may be a part): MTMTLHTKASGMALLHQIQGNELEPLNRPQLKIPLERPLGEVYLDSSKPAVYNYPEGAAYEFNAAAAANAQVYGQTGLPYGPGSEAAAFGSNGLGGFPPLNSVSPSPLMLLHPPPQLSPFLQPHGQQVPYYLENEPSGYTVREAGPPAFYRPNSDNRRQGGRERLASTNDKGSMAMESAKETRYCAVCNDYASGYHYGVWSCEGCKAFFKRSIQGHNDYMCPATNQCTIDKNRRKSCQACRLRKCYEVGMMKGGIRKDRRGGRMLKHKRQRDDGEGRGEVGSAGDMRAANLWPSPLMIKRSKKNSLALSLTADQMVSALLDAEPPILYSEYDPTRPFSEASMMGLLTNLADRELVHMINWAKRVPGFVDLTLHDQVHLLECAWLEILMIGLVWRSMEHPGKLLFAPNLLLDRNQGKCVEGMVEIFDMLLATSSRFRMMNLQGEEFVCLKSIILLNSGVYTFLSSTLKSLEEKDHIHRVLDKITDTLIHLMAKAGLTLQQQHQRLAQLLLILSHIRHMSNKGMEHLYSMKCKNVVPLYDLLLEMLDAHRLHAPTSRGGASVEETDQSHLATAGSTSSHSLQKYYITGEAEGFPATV
# In short: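 HepG2 cells transiently transfected with GAL4-UAS reporter units and chimeric NR-Gal4 constructs; 24 h after dosing, reporter mRNA quantified by RT-PCR and capillary electrophoresis. Medium contained 3 nM 6-alpha-fluorotestosterone; activity fitted as gain-of-signal versus DMSO.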
# [5] = test system: turtle Estrogen Receptor (ESR1), gene 101933533; assay: ATG_trERa_XSP1: Attagene TRANS-FACTORIAL Multi-Species (XSP1) HepG2 Assay for turtle Estrogen Receptor (ESR1) (AID 2283781)
# In short: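 Turtle ERa as a GAL4 chimera in transiently transfected HepG2 cells; reporter mRNA quantified 24 h after dosing by RT-PCR and capillary electrophoresis. 3 nM 6-alpha-fluorotestosterone present; gain of signal versus DMSO.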
# [6] = ATG_M_06_XSP1: Attagene TRANS-FACTORIAL Multi-Species (XSP1) HepG2 Assay for M06 Transcription Factor (Internal Marker) (AID 2283790)
# In short: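 Transfected HepG2 multi-reporter system treated 24 h in the presence of 3 nM 6-alpha-fluorotestosterone. The M06 internal marker transcript was quantified by RT-PCR with capillary electrophoresis as a background control, and gain of signal was scored versus DMSO.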
# [7] = ATG_M_61_XSP1: Attagene TRANS-FACTORIAL Multi-Species (XSP1) HepG2 Assay for M61 Transcription Factor (Internal Marker) (AID 2283797)
# In short: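 HepG2 cells transiently transfected with multiplexed GAL4-driven reporter units, dosed 24 h with 3 nM 6-alpha-fluorotestosterone present. Reporter mRNA quantified by RT-PCR, 6-FAM labelling, HpaI digestion and capillary electrophoresis; internal-marker background control, gain of signal versus DMSO.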
# [8] = ATG_M_32_XSP1: Attagene TRANS-FACTORIAL Multi-Species (XSP1) HepG2 Assay for M32 Transcription Factor (Internal Marker) (AID 2283799)
# In short: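 HepG2 cells transiently transfected with multi-species TRANS reporter units, dosed 24 h with 3 nM 6-alpha-fluorotestosterone present. Internal-marker reporter mRNA quantified by RT-PCR and capillary electrophoresis; positive-direction fit versus DMSO.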
# [9] = test system: zebrafish Peroxisome Proliferator-activated Receptor gamma (PPARg), gene 557037; assay: ATG_zfPPARg_XSP1: Attagene TRANS-FACTORIAL Multi-Species (XSP1) HepG2 Assay for zebrafish Peroxisome Proliferator-activated Receptor gamma (PPARg) (AID 2283801)
# In short: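 HepG2 cells transiently transfected with GAL4-UAS reporter units including a zebrafish PPARg–GAL4 chimera, dosed 24 h with 3 nM 6-alpha-fluorotestosterone present. Reporter mRNA quantified by RT-PCR, FAM labelling, HpaI digestion and capillary electrophoresis; induction versus DMSO.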
# [10] = biological target: Nuclear receptor subfamily 1 group I member 2 (Mus musculus) (UniProt O54915); assay: ATG_mPXR_XSP1: Attagene TRANS-FACTORIAL Multi-Species (XSP1) HepG2 Assay for mouse Pregnane X Receptor (PXR) (AID 2283803)
# Sequence of Nuclear receptor subfamily 1 group I member 2 (Mus musculus) (O54915 whole entry, looked up, the tested form may be a part): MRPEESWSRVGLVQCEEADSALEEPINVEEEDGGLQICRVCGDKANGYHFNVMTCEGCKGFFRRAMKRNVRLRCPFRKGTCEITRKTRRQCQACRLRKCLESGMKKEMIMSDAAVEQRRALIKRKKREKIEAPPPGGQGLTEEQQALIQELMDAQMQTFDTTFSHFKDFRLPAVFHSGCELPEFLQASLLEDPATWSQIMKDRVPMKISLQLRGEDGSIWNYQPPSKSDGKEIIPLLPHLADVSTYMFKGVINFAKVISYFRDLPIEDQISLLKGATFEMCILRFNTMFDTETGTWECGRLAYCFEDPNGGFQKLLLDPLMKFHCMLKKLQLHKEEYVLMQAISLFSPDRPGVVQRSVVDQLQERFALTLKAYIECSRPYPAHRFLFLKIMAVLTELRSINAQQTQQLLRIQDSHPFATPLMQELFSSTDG
# In short: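 Transiently transfected HepG2 cells expressing a receptor-Gal4 chimera drive a GAL4-UAS reporter; 3 nM 6-alpha-fluorotestosterone included. Reporter mRNA read 24 h post-dose by RT-PCR and capillary electrophoresis; gain of signal relative to DMSO.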
# [11] = biological target: frog Thyroid hormone Receptor alpha (TRa), thra-a (gene 397942) (UniProt P15204); assay: ATG_frTRa_XSP1: Attagene TRANS-FACTORIAL Multi-Species (XSP1) HepG2 Assay for frog Thyroid hormone Receptor alpha (TRa) (AID 2283804)
# Sequence of frog Thyroid hormone Receptor alpha (TRa), thra-a (gene 397942) (P15204 whole entry, looked up, the tested form may be a part): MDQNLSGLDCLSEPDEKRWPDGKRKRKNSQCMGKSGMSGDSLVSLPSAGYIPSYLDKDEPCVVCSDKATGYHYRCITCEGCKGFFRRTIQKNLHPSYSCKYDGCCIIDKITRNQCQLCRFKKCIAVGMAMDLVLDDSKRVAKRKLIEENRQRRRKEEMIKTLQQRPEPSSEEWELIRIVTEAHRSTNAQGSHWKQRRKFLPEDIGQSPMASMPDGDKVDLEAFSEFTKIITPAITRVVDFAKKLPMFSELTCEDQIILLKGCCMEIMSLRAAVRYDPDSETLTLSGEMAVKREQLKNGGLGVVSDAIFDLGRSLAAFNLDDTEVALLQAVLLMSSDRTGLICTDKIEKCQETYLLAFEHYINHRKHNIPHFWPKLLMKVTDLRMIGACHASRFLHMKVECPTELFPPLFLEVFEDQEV
# In short: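 HepG2 cells transiently transfected with frog TRa-GAL4 chimeric reporter units, dosed 24 hr with 3 nM 6-alpha-fluorotestosterone present; reporter mRNA quantified by RT-PCR, fluorescent labelling and capillary electrophoresis, gain of signal versus DMSO.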
smiles,measurement,setting,value
CC(=O)NC1(c2cccc(F)c2)CCN(CC[C@@]2(c3ccc(Cl)c(Cl)c3)CN(c3ccccc3)C(=O)CO2)CC1,AC50,[1],11.8 µM (active)
C=C(C)C(=O)OCCC(F)(F)C(F)(F)C(F)(F)C(F)(F)C(F)(F)C(F)(F)F,outcome,[1],inactive
CC#C[C@]1(O)CC[C@H]2[C@@H]3CCC4=CC(=O)CCC4=C3[C@@H](c3ccc(N(C)C)cc3)C[C@@]21C,AC50,[1],90.5 µM (active) and 83.7 µM (active) and 82.6 µM (active)
FC(F)(I)C(F)(F)C(F)(F)C(F)(F)C(F)(F)C(F)(F)I,AC50,[1],45 µM (active)
OC1CCC(C2CCCCC2)CC1 (stereo not given),AC50,[1],83 µM (active) and 84.8 µM (active) and 86.7 µM (active)
CCCOc1sc(C(=O)N2CCC(c3cc(CN)ccc3F)CC2)c(C)c1Br,AC50,[1],5.11 µM (active)
CC(C)(C)c1ccc(O)c(C(C)(C)C)c1,AC50,[1],17.3 µM (active)
NCC(F)(F)C(F)(F)C(F)(F)C(F)(F)C(F)(F)C(F)(F)C(F)(F)F,outcome,[1],inactive
OCCC(F)(F)C(F)(F)C(F)(F)C(F)(F)C(F)(F)C(F)(F)F,outcome,[1],inactive
CCC(C)(C)C1CCC(O)CC1 (stereo not given),outcome,[2],inactive
same,outcome,[3],inactive
same,AC50,[4],10 µM (active)
same,AC50,[5],10 µM (active)
same,outcome,[1],inactive
same,outcome,[6],inactive
same,outcome,[7],inactive
same,outcome,[8],inactive
same,outcome,[9],inactive
same,outcome,[10],inactive
same,outcome,[11],inactive
O=C1OC2(c3ccccc31)c1cc(Br)c(O)c(Br)c1Oc1c2cc(Br)c(O)c1Br,outcome,[1],inactive
Cc1cc(C)c(O)c(C)c1,outcome,[1],inactive
CC(O)C(=O)O (stereo not given),outcome,[1],inactive
CC(C)(C)CC(C)(C)c1ccc(O)c(-n2nc3ccccc3n2)c1,AC50,[1],21.6 µM (active)
c1ccc2c(c1)Cc1ccccc1-2,outcome,[1],inactive
